Screens from PubChem BioAssay.
miR122 inh: activators of miR-122 sensor in Huh7 cells; Huh7 psiCHECK-miR122 Renilla luciferase sensor, 48 h; activation, % at 12.5 µM; actives 0.14% (n = 340,000); AID 623901;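 active = mean activation of 30% or more, with every replicate also reaching 30%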;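 note: 0% = median of neutral control wells and 100% = median of positive control wells; higher luciferase signal means stronger suppression of miR-122 activity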
* = called active by the depositor. Many of the other results were omitted from the sample, so hits are more common in it than they were.

SMILES	miR122 inh
C[C@@H]1CN([C@H](C)CO)C(=O)c2cc(C#Cc3cccc(F)c3)cnc2O[C@H]1CN(C)CC1CCCC1	7
C[C@@H]1CN([C@@H](C)CO)S(=O)(=O)c2ccc(Br)cc2O[C@H]1CN(C)S(=O)(=O)c1cccc(F)c1	-1
C[C@@H]1CN([C@H](C)CO)C(=O)c2cc(-c3cncnc3)cnc2O[C@H]1CN(C)Cc1ccc(Oc2ccccc2)cc1	38*
Cc1ccccc1NC1=C/C(=N\S(=O)(=O)c2cccs2)c2ccccc2C1=O	60*
CC(C)C#Cc1ccc2c(c1)O[C@@H](CN(C)C(=O)CC1CC1)[C@H](C)CN([C@H](C)CO)S2(=O)=O	3
COc1cccc(NC(=O)N(C)C[C@H]2Oc3ncc(C#Cc4ccccc4)cc3C(=O)N([C@@H](C)CO)C[C@@H]2C)c1	-3
C[C@@H]1CN([C@H](C)CO)C(=O)c2cc(C#Cc3cccnc3)cnc2O[C@@H]1CN(C)S(C)(=O)=O	-6
CN(C)CCNc1ncnc2c1sc1nc(-c3ccccc3)c3c(c12)CCCC3	35*
C[C@@H]1CN([C@H](C)CO)C(=O)c2cc(C#CCc3ccccc3)cnc2O[C@H]1CN(C)Cc1cccc(C(=O)O)c1	2
COc1ccc(C#Cc2cnc3c(c2)C(=O)N([C@@H](C)CO)C[C@@H](C)[C@@H](CN(C)CC2CCCC2)O3)cc1	11
CC(C)C#Cc1ccc2c(c1)O[C@@H](CN(C)C(=O)NC(C)C)[C@@H](C)CN([C@H](C)CO)S2(=O)=O	-6
CCC(=O)N1C[C@H](C)[C@@H](OC)CN(C)C(=O)c2ccc(NC(=O)C3CCCCC3)cc2OC[C@H]1C	-2
C[C@H](O)C#Cc1cnc2c(c1)C(=O)N([C@@H](C)CO)C[C@@H](C)[C@@H](CN(C)C(=O)CN(C)C)O2	2
CN1C(=O)c2cc(NC(=O)Cc3ccccc3)ccc2OC[C@@H]2O[C@H](CC(=O)NCc3ccc(Cl)cc3)CC[C@@H]21	-293
COc1ccc(OC)c(-c2cc(C3CCN(c4cc(Cl)nc(N)n4)CC3)[nH]n2)c1	46*
COc1ccc(-c2oc3ncnc(NCCCN4CCOCC4)c3c2-c2ccc(OC)cc2)cc1	38*
C[C@@H]1CN([C@H](C)CO)S(=O)(=O)c2ccc(C#CC3CC3)cc2O[C@@H]1CN(C)C(=O)c1cccc(F)c1	44*
C[C@H](CO)N1C[C@H](C)[C@H](CN(C)CC2CCOCC2)Oc2ncc(C#CCc3ccccc3)cc2C1=O	2
COCC(=O)N(C)C[C@H]1Oc2cc(C#Cc3cccnc3)ccc2S(=O)(=O)N([C@H](C)CO)C[C@H]1C	51*
C[C@@H]1CN([C@@H](C)CO)C(=O)c2cc(-c3cncnc3)cnc2O[C@@H]1CN(C)Cc1ccc(F)cc1	1
C[C@H](CO)N1C[C@H](C)[C@@H](CN(C)C(=O)C2CCC2)Oc2cc(C#CC(C)(C)O)ccc2S1(=O)=O	-9
CC(C)CC#Cc1cnc2c(c1)C(=O)N([C@@H](C)CO)C[C@@H](C)[C@H](CN(C)Cc1ccc(F)cc1)O2	6
COc1ccccc1NC(=O)N(C)C[C@@H]1Oc2ncc(C#CCC(C)C)cc2C(=O)N([C@H](C)CO)C[C@H]1C	-4
C[C@H]1CN([C@@H](C)CO)C(=O)c2cc(C3=CCCCC3)cnc2O[C@H]1CN(C)C(=O)c1ccc(F)cc1	2
COCC#Cc1ccc2c(c1)O[C@H](CN(C)C(=O)COC)[C@H](C)CN([C@H](C)CO)S2(=O)=O	13
SMILES	miR122 inh
CCC(=O)N(C)C[C@H]1Oc2ncc(C#C[C@@H](C)O)cc2C(=O)N([C@H](C)CO)C[C@@H]1C	-4
COc1ccccc1C#Cc1ccc2c(c1)O[C@H](CN(C)Cc1ccncc1)[C@@H](C)CN([C@H](C)CO)S2(=O)=O	2
Cc1noc(C)c1NC(=O)N(C)C[C@H]1Oc2cc(C#CCC(C)C)ccc2S(=O)(=O)N([C@H](C)CO)C[C@H]1C	-45
C[C@H](CO)N1C[C@H](C)[C@H](CN(C)C(=O)c2ccncc2)Oc2cc(C#Cc3ccncc3)ccc2S1(=O)=O	1
COc1ccc(C(=O)N2C[C@@H]3[C@H](c4ccccc42)[C@H](CO)N3Cc2ccccc2Cl)cc1	-194
COCC#Cc1ccc2c(c1)O[C@H](CN(C)C(=O)COC)[C@H](C)CN([C@@H](C)CO)S2(=O)=O	13
C/C=C/c1ccc2c(c1)O[C@H](CN(C)C(=O)c1cnccn1)[C@H](C)CN([C@@H](C)CO)S2(=O)=O	44*
C[C@@H]1CN([C@@H](C)CO)C(=O)c2cc(C#Cc3cccnc3)cnc2O[C@H]1CN(C)S(C)(=O)=O	-7
O=C(Cc1cccs1)Nc1ccc(S(=O)(=O)N2CCCCC2)cc1	-132
C[C@@H]1CN([C@H](C)CO)S(=O)(=O)c2ccc(C#Cc3ccccc3)cc2O[C@H]1CN(C)C(=O)Nc1ccccc1	-1
COC(=O)C[C@H]1CC[C@H]2[C@H](COc3ccc(NC(=O)Nc4ccccc4C)cc3C(=O)N2C)O1	-117
C[C@H]1CN([C@@H](C)CO)C(=O)c2cc(C#CC3(O)CCCC3)cnc2O[C@H]1CN(C)S(=O)(=O)c1ccc(F)cc1	2
CCCC#Cc1ccc2c(c1)O[C@H](CN(C)C(=O)NCCC)[C@H](C)CN([C@@H](C)CO)S2(=O)=O	-10
Cn1c(-c2ccc(N)cc2)nc2ccccc21	36*
COc1cc(/C=C2/CCC/C(=C\c3cc(O)c(OC)c(Cl)c3)C2=O)cc(Cl)c1O	-113
COCC#Cc1cnc2c(c1)C(=O)N([C@@H](C)CO)C[C@H](C)[C@@H](CN(C)C(=O)Nc1c(C)noc1C)O2	-15
N=c1c2c(-c3ccccc3)c(-c3ccccc3)n(Cc3ccco3)c2ncn1CCO	43*
CCC(=O)N(C)C[C@@H]1Oc2ncc(C#C[C@H](C)O)cc2C(=O)N([C@H](C)CO)C[C@H]1C	-3
C[C@@H]1CN([C@@H](C)CO)C(=O)c2cc(C#Cc3ccccc3)cnc2O[C@H]1CN(C)Cc1ccccn1	7
COc1ccc(NC(=O)Nc2ccc3c(c2)CC(=O)N([C@@H](C)CO)C[C@@H](C)[C@@H](CN(C)C(=O)NC(C)C)O3)cc1	-101
CN(Cc1ccccc1)S(=O)(=O)c1ccc(NC(=S)NC(=O)C2CCCC2)cc1	-124
CCC(=O)N(C)C[C@@H]1Oc2ncc(-c3cccc(OC)c3)cc2C(=O)N([C@H](C)CO)C[C@@H]1C	-29
C[C@@H]1CN([C@H](C)CO)C(=O)c2cc(-c3ccc(C(=O)N(C)C)cc3)cnc2O[C@@H]1CN(C)Cc1ccc(C(=O)O)cc1	6
CC(C)CC#Cc1cnc2c(c1)C(=O)N([C@H](C)CO)C[C@H](C)[C@H](CN(C)C(=O)NC1CCCC1)O2	6
O=S(=O)(c1ccccc1)N1C[C@H]2[C@@H](c3ccccc31)[C@@H](CO)N2Cc1ccc2c(c1)OCO2	-140
SMILES	miR122 inh
COc1cccc(-c2nn(-c3ccccc3)cc2CO)c1	34*
C[C@H]1CN([C@@H](C)CO)S(=O)(=O)c2ccc(C#Cc3ccncc3)cc2O[C@@H]1CN(C)S(=O)(=O)c1ccccc1	-106
CCCN(C)C[C@H]1Oc2cc(C#Cc3ccccc3F)ccc2S(=O)(=O)N([C@H](C)CO)C[C@@H]1C	-12
Cc1ccc(-c2ccc3c(c2)O[C@H](CN(C)C(=O)CC2CC2)[C@H](C)CN([C@@H](C)CO)S3(=O)=O)cc1	53*
c1ccc(CCCNCCCn2cnc3c(OCc4ccccc4)ncnc32)cc1	34*
O=C(CCCCCCC(=O)Nc1ccccc1)NO	-232
CCC(=O)Nc1ccc2c(c1)OC[C@@H](C)N(C(=O)c1ccccc1F)C[C@H](C)[C@H](OC)CN(C)C2=O	-1
